Holding throughout (assay): yeast three-hybrid, YBZ-1, SC-Leu-His + 0.5 mM 3-AT, 4 days
Common to all, as to conditions: tags: N-Gal4 AD-HA kept; label: inside an RPR1-promoter hybrid RNA with tandem MS2 sites; ssRNA

In one assay the target is PUM1 PUF domain R5-AAR (Homo sapiens, UniProt Q14671 828-1176, C1007A;R1008A;Q1011R). The procedure, abridged:
(§1)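 A centromeric plasmid in strain YBZ-1 co-expressed Pumilio-1 PUF domain libraries, randomized at the three base-contacting residues of each repeat, with matching RNA elements; the strain carries a LexA–MS2 coat fusion and a HIS3 reporter. After four days on SC-Leu (input) or SC-Leu-His + 0.5 mM 3-AT (selection), the repeat regions were PCR-amplified and Illumina-sequenced. The interaction score is the log change in variant frequency from input to selection, using log2 and a pseudocount of 1 where absent.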

The target in the next assay is PUM1 PUF domain R5-KRK (Homo sapiens, UniProt Q14671 828-1176, C1007K;Q1011K). The procedure, abridged: as §1
Another assay deals with PUM1 PUF domain R5-KVE (Homo sapiens, UniProt Q14671 828-1176, C1007K;R1008V;Q1011E). The procedure, abridged:
as §1

The next assay deals with T1, PUM1 PUF domain R6-KWC (Homo sapiens, UniProt Q14671 828-1176, N1043K;Y1044W;Q1047C).
T1 sequence: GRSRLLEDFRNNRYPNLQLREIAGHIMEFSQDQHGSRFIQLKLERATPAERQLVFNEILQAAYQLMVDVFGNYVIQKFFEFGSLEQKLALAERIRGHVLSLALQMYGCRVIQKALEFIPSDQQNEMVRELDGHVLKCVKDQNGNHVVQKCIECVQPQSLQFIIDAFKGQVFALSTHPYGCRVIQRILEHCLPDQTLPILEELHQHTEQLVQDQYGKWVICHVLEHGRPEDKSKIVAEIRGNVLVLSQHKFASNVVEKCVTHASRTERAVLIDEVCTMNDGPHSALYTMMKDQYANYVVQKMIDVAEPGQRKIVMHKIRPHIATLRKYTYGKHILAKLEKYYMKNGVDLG
In short, it runs like this: as §1

For another assay, the target named is T2, PUM1 PUF domain R6-RWL (Homo sapiens, UniProt Q14671 828-1176, N1043R;Y1044W;Q1047L).
T2 sequence: T1 sequence with K216R, C220L
In short, it runs like this:
as §1

A further assay concerns the target T3, PUM1 PUF domain R6-CWL (Homo sapiens, UniProt Q14671 828-1176, N1043C;Y1044W;Q1047L).
T3 sequence: T1 sequence with K216C, C220L
The procedure, abridged:
as §1

The next assay concerns the target PUM1 PUF domain R3-PFV (Homo sapiens, UniProt Q14671 828-1176, C935P;R936F;Q939V). In short, it runs like this:
as §1

In the next assay the target is PUM1 PUF domain R3-SRF (Homo sapiens, UniProt Q14671 828-1176, C935S;Q939F). The procedure, abridged: as §1
In the next assay the target is PUM1 PUF domain R3-FYS (Homo sapiens, UniProt Q14671 828-1176, C935F;R936Y;Q939S). In short, it runs like this: as §1
Another assay has as its target PUM1 PUF domain R4-VPC (Homo sapiens, UniProt Q14671 828-1176, N971V;H972P;Q975C). The procedure, abridged: as §1
The target in another assay is PUM1 PUF domain R2-NWP (Homo sapiens, UniProt Q14671 828-1176, Y900W;Q903P). In short, it runs like this: as §1
A further assay concerns the target PUM1 PUF domain R8-KFY (Homo sapiens, UniProt Q14671 828-1176, N1122K;Y1123F;Q1126Y). The procedure, abridged: as §1
For a further assay, the target named is PUM1 PUF domain R8-HFP (Homo sapiens, UniProt Q14671 828-1176, N1122H;Y1123F;Q1126P). The procedure, abridged:
as §1

The target in the next assay is PUM1 PUF domain R8-PYC (Homo sapiens, UniProt Q14671 828-1176, N1122P;Q1126C). The procedure, abridged:
as §1

The next assay concerns the target PUM1 PUF domain R4-DFR (Homo sapiens, UniProt Q14671 828-1176, N971D;H972F;Q975R). The procedure, abridged: as §1
The target of assay [1] is PUM1 PUF domain R1-QFR R2-VFQ R7-NPG (Homo sapiens, UniProt Q14671 828-1176, S863Q;R864F;Q867R;N899V;Y900F;S1079N;N1080P;E1083G). In short, it runs like this:
as §1

In the next assay the target is PUM1 PUF domain R1-TKK (Homo sapiens, UniProt Q14671 828-1176, S863T;R864K;Q867K). In short, it runs like this: as §1
The next assay concerns the target PUM1 PUF domain R3-RPQ (Homo sapiens, UniProt Q14671 828-1176, C935R;R936P). The procedure, abridged:
as §1

Another assay addresses PUM1 PUF domain R2-RVT (Homo sapiens, UniProt Q14671 828-1176, N899R;Y900V;Q903T). The procedure, abridged: as §1
The next assay addresses PUM1 PUF domain R7-ISG (Homo sapiens, UniProt Q14671 828-1176, S1079I;N1080S;E1083G). In short, it runs like this: as §1

Numbering of substitutions follows the chain as printed.

This is an account of results in paper PMC8384837, “Expanding the binding specificity for RNA recognition by a PUF domain”.

With “GGCUAGAACUAGUGGAUCCCCCGGCGCCCGGCGGCUCGAGCCCGGGUAAGUGUCAAUAGUCUGCAUGCCGCCGGGCGCCAUGCCUGCAGGUCGACUCUAGAAAACAUG”, the binding signal with PUM1 PUF domain R5-AAR was 4.02 log2 enrichment (interaction score); in the assay with PUM1 PUF domain R5-KRK, 3.89 log2 enrichment (interaction score); in the assay with PUM1 PUF domain R5-KVE it was 2.24 log2 enrichment (interaction score).
Turning to “GGCUAGAACUAGUGGAUCCCCCGGCGCCCGGCGGCUCGAGCCCGGGUAAGUGUUAAUAGUCUGCAUGCCGCCGGGCGCCAUGCCUGCAGGUCGACUCUAGAAAACAUG”, the binding signal was 1.62 log2 enrichment (interaction score) with PUM1 PUF domain R5-AAR and 2.98 log2 enrichment (interaction score) with PUM1 PUF domain R5-KRK.
As to “GGCUAGAACUAGUGGAUCCCCCGGCGCCCGGCGGCUCGAGCCCGGGUAAGUGAAAAUAGUCUGCAUGCCGCCGGGCGCCAUGCCUGCAGGUCGACUCUAGAAAACAUG”, the binding signal with PUM1 PUF domain R6-KWC is 6.72 log2 enrichment (interaction score).
Consider “GGCUAGAACUAGUGGAUCCCCCGGCGCCCGGCGGCUCGAGCCCGGGUAAGUGUAAAUAGUCUGCAUGCCGCCGGGCGCCAUGCCUGCAGGUCGACUCUAGAAAACAUG”, for which the binding signal with PUM1 PUF domain R6-RWL was 5.11 log2 enrichment (interaction score); in the assay with PUM1 PUF domain R6-CWL, 3.76 log2 enrichment (interaction score); in the assay with PUM1 PUF domain R3-PFV it was 3.44 log2 enrichment (interaction score); in the assay with PUM1 PUF domain R3-SRF, 2.58 log2 enrichment (interaction score); with PUM1 PUF domain R3-FYS, 3.03 log2 enrichment (interaction score); with PUM1 PUF domain R4-VPC, 2.65 log2 enrichment (interaction score). In addition, the binding signal with PUM1 PUF domain R2-NWP was 4.83 log2 enrichment (interaction score); with PUM1 PUF domain R8-KFY, 2.5 log2 enrichment (interaction score).
With “GGCUAGAACUAGUGGAUCCCCCGGCGCCCGGCGGCUCGAGCCCGGGUAAGCGUAAAUAGUCUGCAUGCCGCCGGGCGCCAUGCCUGCAGGUCGACUCUAGAAAACAUG”, the binding signal with PUM1 PUF domain R8-HFP was 6.79 log2 enrichment (interaction score); in the assay with PUM1 PUF domain R8-PYC, 3.77 log2 enrichment (interaction score); with PUM1 PUF domain R8-KFY it was 2.74 log2 enrichment (interaction score).
Take “GGCUAGAACUAGUGGAUCCCCCGGCGCCCGGCGGCUCGAGCCCGGGUAAGUGUAUAUAGUCUGCAUGCCGCCGGGCGCCAUGCCUGCAGGUCGACUCUAGAAAACAUG”: the binding signal in the assay with PUM1 PUF domain R4-DFR was 6.14 log2 enrichment (interaction score).
On to “GGCUAGAACUAGUGGAUCCCCCGGCGCCCGGCGGCUCGAGCCCGGGUAAGUGUACAUAGUCUGCAUGCCGCCGGGCGCCAUGCCUGCAGGUCGACUCUAGAAAACAUG”, for which the values for the binding signal with PUM1 PUF domain R4-DFR and with PUM1 PUF domain R4-VPC were 5.83 log2 enrichment (interaction score) and 3.7 log2 enrichment (interaction score), respectively.
Consider “GGCUAGAACUAGUGGAUCCCCCGGCGCCCGGCGGCUCGAGCCCGGGUAAGUUUAAAACGUCUGCAUGCCGCCGGGCGCCAUGCCUGCAGGUCGACUCUAGAAAACAUG”, for which, in assay [1], the binding signal was 6.82 log2 enrichment (interaction score).
For “GGCUAGAACUAGUGGAUCCCCCGGCGCCCGGCGGCUCGAGCCCGGGUAAGUGUAAAUCGUCUGCAUGCCGCCGGGCGCCAUGCCUGCAGGUCGACUCUAGAAAACAUG”, the binding signal with PUM1 PUF domain R1-TKK is 3.92 log2 enrichment (interaction score).
On to “GGCUAGAACUAGUGGAUCCCCCGGCGCCCGGCGGCUCGAGCCCGGGUAAGUGUAAUUAGUCUGCAUGCCGCCGGGCGCCAUGCCUGCAGGUCGACUCUAGAAAACAUG”, for which the binding signal in the assay with PUM1 PUF domain R3-RPQ was 3.45 log2 enrichment (interaction score); in the assay with PUM1 PUF domain R3-PFV, 2.52 log2 enrichment (interaction score).
As to “GGCUAGAACUAGUGGAUCCCCCGGCGCCCGGCGGCUCGAGCCCGGGUAAGUGUAAAGAGUCUGCAUGCCGCCGGGCGCCAUGCCUGCAGGUCGACUCUAGAAAACAUG”, in the assay with PUM1 PUF domain R2-RVT, the binding signal is 2.17 log2 enrichment (interaction score).
As to “GGCUAGAACUAGUGGAUCCCCCGGCGCCCGGCGGCUCGAGCCCGGGUAAGUUUAAAUAGUCUGCAUGCCGCCGGGCGCCAUGCCUGCAGGUCGACUCUAGAAAACAUG”, in the assay with PUM1 PUF domain R7-ISG, the binding signal is 5.55 log2 enrichment (interaction score).
